The full data set covers some 8,800 targets. This sample favours those with a hit. About 0.5% of all pairs of compound and target were hits. A number with no mark means an inactive call.
What was measured:
Assay in all cases: log2 fold change, soluble protein after heating vs DMSO (PISA); higher = thermal stabilisation; K562 lysate, 10 uM; active = over 0.2 and 3.5 SD of the protein, either way, in both replicates (recomputed)
[1] = compound: C#Cc1cccc(Nc2ncnc3cc(OCCOC)c(OCCOC)cc23)c1 [erlotinib]
Outline: (§1)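 Log-two fold change in thermal stability relative to solvent controls is reported from duplicates. For each sample, crude K562 extract from dounce-homogenised pellets in PBS pH 7.4 with 1 mM MgCl2, at 1 mg/mL protein, was treated with 10 μM compound for 30 min. Aliquots heated for 3 min across 48°C-58°C were pooled, brought to 0.5% NP-40 at 4°C and cleared at 21,000xg for 90 min. The supernatant was quantified by TMTpro 16plex LC-MS/MS with channel sums equalised.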

[2] = compound: C/C(=N\NC(=O)C1=CC(=CC=C1)S(=O)(=O)N2CCOCC2)/C3=C(C=CC(=C3)Cl)O
Outline: as §1

[3] = compound: C1=CC(=CC=C1C2=NC3=C(N2)C=C(C=C3)C(=O)N)OC4=CC=C(C=C4)Cl
Outline: as §1

[4] = compound: C1=CC2=C(C=CC(=C2)/C=C\3/C(=O)NC(=NCC4=CC=CS4)S3)N=C1
Outline: as §1

[5] = compound: C1=CC2=NC=CN=C2C=C1/C=C/3\C(=O)NC(=O)S3
Outline: as §1

[6] = compound: C1=CC=C(C=C1)C2=NC(=C(N2)C3=CC=NC=C3)C4=CC(=C(C=C4)Cl)O
Outline: as §1

[7] = compound: C1=CC=C2C(=C1)C3=NNC4=CC=CC(=C43)C2=O
Outline: as §1

[8] = compound: C1CCN(C1)C(=O)NC2=CC=CC(=C2)NC3=NC=C(C(=N3)NCCC4=CN=CN4)Br
Outline: as §1

[9] = compound: C1CN(CCC1(CC2=CC=C(C=C2)Cl)N)C3=NC=NC4=C3C=CN4
Outline: as §1

[10] = compound: C1COCCN1CCN2C3=CC=CC=C3N=C2NC(=O)C4=CC(=CC=C4)[N+](=O)[O-] [IRAK-1-4 Inhibitor I]
Outline: as §1

[11] = compound: C=CC(=O)N1CCC[C@@H](n2nc(-c3ccc(Oc4ccccc4)cc3)c3c(N)ncnc32)C1 [ibrutinib]
Outline: as §1

[12] = compound: CC(=O)c1cnc2ccc(-c3cc(Cl)c(O)c(Cl)c3)nc2c1N[C@H]1CC[C@H](CN(C)C)CC1
Outline: as §1

[13] = compound: CC(C)(C)Cn1c(N)nc2ccc(-c3[nH]c(C(C)(C)C)nc3-c3ccc(F)cc3)nc21 [ralimetinib]
Outline: as §1

[14] = compound: CC(C)(O)CC(=O)NCCn1ccc2ncnc(Nc3ccc(Oc4cccc(C(F)(F)F)c4)c(Cl)c3)c21
Outline: as §1

[15] = compound: CC(C)C1=C2N=C(C=C(N2N=C1)NCC3=CC=CC=C3)NCCCCCCN
Outline: as §1

[16] = compound: CC1=C(C(CC(=O)N1)C2=CC=C(C=C2)C(F)(F)F)C(=O)NC3=C(C=C4C(=C3)C=NN4)F
Outline: as §1

[17] = compound: CC1=C(C2=C(C=C1)C(=O)C3=CC=CC=C3N2CCCN)C
Outline: as §1

[18] = compound: CC1=C(C=C(C=C1)NC(=O)C2=CC(=CC=C2)C(C)(C)C#N)NC3=CC4=C(C=C3)N=CN(C4=O)C
Outline: as §1

[19] = compound: CC1=C(C=C(C=C1)NC(=O)C2=CC(=CC=C2)N(C)C)NC(=O)C3=CC=C(C=C3)O
Outline: as §1

[20] = compound: CC1=CC=C(C=C1)SC2=C3C=C(SC3=CN=C2)C(=O)N
Outline: as §1

Target: TRIP13 (UniProt Q15645)
Sequence of UniProt Q15645 (Q15645 whole entry, looked up): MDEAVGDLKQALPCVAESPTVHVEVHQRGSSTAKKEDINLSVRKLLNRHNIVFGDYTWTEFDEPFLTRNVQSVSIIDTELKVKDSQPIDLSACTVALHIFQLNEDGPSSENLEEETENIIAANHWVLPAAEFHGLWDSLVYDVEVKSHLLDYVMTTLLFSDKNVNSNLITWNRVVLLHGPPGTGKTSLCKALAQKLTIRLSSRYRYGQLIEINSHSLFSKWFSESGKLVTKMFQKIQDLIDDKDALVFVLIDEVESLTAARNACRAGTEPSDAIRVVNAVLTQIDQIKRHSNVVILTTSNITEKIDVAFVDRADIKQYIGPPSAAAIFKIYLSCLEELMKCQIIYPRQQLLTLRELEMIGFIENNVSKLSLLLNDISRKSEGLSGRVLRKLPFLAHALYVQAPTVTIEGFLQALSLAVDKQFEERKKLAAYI
- log2 fold change [1]: 0.034
- log2 fold change [2]: -0.117
- log2 fold change [3]: 0.007
- log2 fold change [4]: 0.04
- log2 fold change [5]: -0.034
- log2 fold change [6]: 0.009
- log2 fold change [7]: -0.038
- log2 fold change [8]: 0
- log2 fold change [9]: -0.002
- log2 fold change [10]: 0.005
- log2 fold change [11]: -0.025
- log2 fold change [12]: -0.013
- log2 fold change [13]: 0.039
- log2 fold change [14]: 0.023
- log2 fold change [15]: -0.022
- log2 fold change [16]: -0.004
- log2 fold change [17]: 0.006
- log2 fold change [18]: 0.029
- log2 fold change [19]: 0.045
- log2 fold change [20]: 0.001

Target: TPST2 (UniProt O60704)
- log2 fold change [1]: -0.064
- log2 fold change [2]: -0.062
- log2 fold change [3]: 0.042
- log2 fold change [4]: 0.049
- log2 fold change [5]: -0.002
- log2 fold change [6]: -0.016
- log2 fold change [7]: -0.06
- log2 fold change [8]: 0.015
- log2 fold change [9]: 0.032
- log2 fold change [10]: -0.038
- log2 fold change [11]: -0.098
- log2 fold change [12]: -0.036
- log2 fold change [13]: 0.006
- log2 fold change [14]: 0.019
- log2 fold change [15]: -0.08
- log2 fold change [16]: 0.039
- log2 fold change [17]: -0.06
- log2 fold change [18]: -0.039
- log2 fold change [19]: -0.036
- log2 fold change [20]: -0.08

Target: TRIM23 (UniProt P36406)
- log2 fold change [1]: -0.044
- log2 fold change [2]: -0.022
- log2 fold change [3]: 0.037
- log2 fold change [4]: 0.014
- log2 fold change [5]: 0.034
- log2 fold change [6]: 0.493
- log2 fold change [7]: -0.011
- log2 fold change [8]: -0.017
- log2 fold change [9]: 0.105
- log2 fold change [10]: 0.183
- log2 fold change [11]: -0.031
- log2 fold change [12]: 0.061
- log2 fold change [13]: -0.102
- log2 fold change [14]: -0.085
- log2 fold change [15]: -0.056
- log2 fold change [16]: 0.026
- log2 fold change [17]: -0.065
- log2 fold change [18]: 0.099
- log2 fold change [19]: -0.22
- log2 fold change [20]: -0.022

Target: TFCP2 (UniProt Q12800)
Sequence of UniProt Q12800 (Q12800 whole entry, looked up): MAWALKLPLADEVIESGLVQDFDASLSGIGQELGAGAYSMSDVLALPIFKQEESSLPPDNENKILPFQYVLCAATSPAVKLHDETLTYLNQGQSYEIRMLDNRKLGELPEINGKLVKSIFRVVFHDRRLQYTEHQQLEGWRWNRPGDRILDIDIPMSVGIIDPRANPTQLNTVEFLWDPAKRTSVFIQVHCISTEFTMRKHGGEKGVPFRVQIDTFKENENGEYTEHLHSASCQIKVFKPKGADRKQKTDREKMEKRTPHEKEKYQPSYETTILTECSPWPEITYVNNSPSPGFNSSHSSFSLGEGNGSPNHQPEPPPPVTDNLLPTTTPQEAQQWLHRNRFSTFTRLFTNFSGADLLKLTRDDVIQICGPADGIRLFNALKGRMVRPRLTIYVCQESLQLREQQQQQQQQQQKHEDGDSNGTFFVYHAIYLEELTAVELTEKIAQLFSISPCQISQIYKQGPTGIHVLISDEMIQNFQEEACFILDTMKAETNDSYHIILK
- log2 fold change [1]: -0.035
- log2 fold change [2]: 0.08
- log2 fold change [3]: -0.115
- log2 fold change [4]: 0.01
- log2 fold change [5]: -0.042
- log2 fold change [6]: -0.007
- log2 fold change [7]: -0.02
- log2 fold change [8]: -0.038
- log2 fold change [9]: -0.044
- log2 fold change [10]: 0.035
- log2 fold change [11]: -0.055
- log2 fold change [12]: 0.054
- log2 fold change [13]: 0.032
- log2 fold change [14]: -0.028
- log2 fold change [15]: 0.051
- log2 fold change [16]: -0.026
- log2 fold change [17]: 0
- log2 fold change [18]: 0.059
- log2 fold change [19]: -0.02
- log2 fold change [20]: 0.026

Target: TPP2 (UniProt P29144)
Sequence of UniProt P29144 (P29144 whole entry, looked up): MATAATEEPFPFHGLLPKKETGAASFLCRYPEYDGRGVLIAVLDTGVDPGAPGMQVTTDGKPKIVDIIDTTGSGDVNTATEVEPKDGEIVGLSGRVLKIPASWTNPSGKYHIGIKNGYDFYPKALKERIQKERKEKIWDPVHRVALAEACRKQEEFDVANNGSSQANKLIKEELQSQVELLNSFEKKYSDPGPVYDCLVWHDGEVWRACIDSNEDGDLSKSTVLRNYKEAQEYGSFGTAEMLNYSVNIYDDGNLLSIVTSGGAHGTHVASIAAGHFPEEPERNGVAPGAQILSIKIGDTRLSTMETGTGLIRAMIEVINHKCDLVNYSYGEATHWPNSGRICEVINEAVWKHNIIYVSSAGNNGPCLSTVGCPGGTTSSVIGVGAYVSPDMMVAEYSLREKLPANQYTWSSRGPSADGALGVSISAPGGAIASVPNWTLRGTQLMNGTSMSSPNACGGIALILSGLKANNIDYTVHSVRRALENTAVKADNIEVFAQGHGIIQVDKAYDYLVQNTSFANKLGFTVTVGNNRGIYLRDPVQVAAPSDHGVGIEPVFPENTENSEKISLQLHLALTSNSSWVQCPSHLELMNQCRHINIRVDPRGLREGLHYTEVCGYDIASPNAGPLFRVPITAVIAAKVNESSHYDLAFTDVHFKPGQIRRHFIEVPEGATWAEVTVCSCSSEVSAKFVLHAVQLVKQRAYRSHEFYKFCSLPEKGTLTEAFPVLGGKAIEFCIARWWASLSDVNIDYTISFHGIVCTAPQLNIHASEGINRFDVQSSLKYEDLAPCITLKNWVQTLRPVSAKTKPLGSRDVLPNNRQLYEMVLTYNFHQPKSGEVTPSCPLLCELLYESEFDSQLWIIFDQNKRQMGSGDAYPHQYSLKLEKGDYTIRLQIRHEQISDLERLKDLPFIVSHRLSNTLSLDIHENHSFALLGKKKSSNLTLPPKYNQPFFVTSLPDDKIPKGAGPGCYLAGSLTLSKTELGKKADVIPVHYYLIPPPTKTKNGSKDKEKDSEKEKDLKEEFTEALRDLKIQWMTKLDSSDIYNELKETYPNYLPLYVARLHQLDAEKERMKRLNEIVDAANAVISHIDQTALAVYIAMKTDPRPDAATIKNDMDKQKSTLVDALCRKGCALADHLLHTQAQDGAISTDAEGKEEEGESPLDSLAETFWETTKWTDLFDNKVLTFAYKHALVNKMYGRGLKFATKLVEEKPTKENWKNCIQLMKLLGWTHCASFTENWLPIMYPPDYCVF
- log2 fold change [1]: -0.001
- log2 fold change [2]: -0.098
- log2 fold change [3]: 0.01
- log2 fold change [4]: 0.001
- log2 fold change [5]: 0.006
- log2 fold change [6]: 0
- log2 fold change [7]: -0.02
- log2 fold change [8]: -0.003
- log2 fold change [9]: -0.005
- log2 fold change [10]: -0.002
- log2 fold change [11]: -0.018
- log2 fold change [12]: -0.016
- log2 fold change [13]: -0.002
- log2 fold change [14]: 0.014
- log2 fold change [15]: -0.012
- log2 fold change [16]: -0.013
- log2 fold change [17]: 0.003
- log2 fold change [18]: 0.008
- log2 fold change [19]: 0.012
- log2 fold change [20]: 0.002

Target: TECR (UniProt Q9NZ01)
- log2 fold change [1]: 0.024
- log2 fold change [2]: -0.029
- log2 fold change [3]: -0.113
- log2 fold change [4]: 0.019
- log2 fold change [5]: 0.083
- log2 fold change [6]: -0.013
- log2 fold change [7]: -0.066
- log2 fold change [8]: -0.008
- log2 fold change [9]: 0.028
- log2 fold change [10]: 0.038
- log2 fold change [11]: -0.003
- log2 fold change [12]: 0.037
- log2 fold change [13]: 0
- log2 fold change [14]: -0.046
- log2 fold change [15]: -0.003
- log2 fold change [16]: 0.044
- log2 fold change [17]: 0.041
- log2 fold change [18]: -0.031
- log2 fold change [19]: 0.06
- log2 fold change [20]: 0.025

Target: UBAP2L isoform 5 (UniProt Q14157)
Sequence of UniProt Q14157 (Q14157 whole entry, looked up): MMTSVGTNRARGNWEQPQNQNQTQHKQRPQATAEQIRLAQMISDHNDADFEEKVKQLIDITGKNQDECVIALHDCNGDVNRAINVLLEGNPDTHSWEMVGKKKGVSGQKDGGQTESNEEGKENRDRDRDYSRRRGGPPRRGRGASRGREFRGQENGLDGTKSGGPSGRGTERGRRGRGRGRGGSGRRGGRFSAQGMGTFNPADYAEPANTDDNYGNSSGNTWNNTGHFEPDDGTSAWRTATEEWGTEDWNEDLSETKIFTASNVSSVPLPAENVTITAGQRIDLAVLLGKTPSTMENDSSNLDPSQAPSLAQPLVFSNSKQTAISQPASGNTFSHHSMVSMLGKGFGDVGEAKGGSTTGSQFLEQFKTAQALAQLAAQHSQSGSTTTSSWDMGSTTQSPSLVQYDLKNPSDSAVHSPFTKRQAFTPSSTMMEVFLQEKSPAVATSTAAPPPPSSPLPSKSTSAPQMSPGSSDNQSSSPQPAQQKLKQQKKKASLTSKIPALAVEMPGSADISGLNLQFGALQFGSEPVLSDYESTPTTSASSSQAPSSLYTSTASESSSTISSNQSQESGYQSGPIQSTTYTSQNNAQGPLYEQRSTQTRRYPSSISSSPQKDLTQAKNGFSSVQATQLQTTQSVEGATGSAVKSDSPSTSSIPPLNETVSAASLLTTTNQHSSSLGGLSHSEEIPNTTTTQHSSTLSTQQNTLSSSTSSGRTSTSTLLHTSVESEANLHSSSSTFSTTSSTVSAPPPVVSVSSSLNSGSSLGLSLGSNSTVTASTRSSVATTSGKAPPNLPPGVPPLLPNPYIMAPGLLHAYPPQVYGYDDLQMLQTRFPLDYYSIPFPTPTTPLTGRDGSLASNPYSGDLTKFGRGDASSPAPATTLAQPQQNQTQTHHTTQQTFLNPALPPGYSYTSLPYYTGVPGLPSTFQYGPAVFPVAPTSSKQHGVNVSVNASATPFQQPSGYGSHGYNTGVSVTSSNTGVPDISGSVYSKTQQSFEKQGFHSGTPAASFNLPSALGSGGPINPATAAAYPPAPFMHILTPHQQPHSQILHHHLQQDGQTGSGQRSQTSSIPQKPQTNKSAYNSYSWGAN
- log2 fold change [1]: -0.021
- log2 fold change [2]: -0.019
- log2 fold change [3]: 0.035
- log2 fold change [4]: 0.008
- log2 fold change [5]: 0.027
- log2 fold change [6]: -0.184
- log2 fold change [7]: 0.065
- log2 fold change [8]: 0.009
- log2 fold change [9]: -0.023
- log2 fold change [10]: 0.065
- log2 fold change [11]: 0.024
- log2 fold change [12]: 0.028
- log2 fold change [13]: -0.026
- log2 fold change [14]: -0.055
- log2 fold change [15]: 0.019
- log2 fold change [16]: 0.009
- log2 fold change [17]: 0.024
- log2 fold change [18]: -0.529 (active)
- log2 fold change [19]: -0.009
- log2 fold change [20]: 0.003

Target: UBE2H (UniProt P62256)
- log2 fold change [1]: -0.002
- log2 fold change [2]: -0.002
- log2 fold change [3]: 0.009
- log2 fold change [4]: 0.008
- log2 fold change [5]: 0.014
- log2 fold change [6]: 0.029
- log2 fold change [7]: 0.019
- log2 fold change [8]: 0.013
- log2 fold change [9]: -0.036
- log2 fold change [10]: -0.026
- log2 fold change [11]: 0.032
- log2 fold change [12]: 0.026
- log2 fold change [13]: -0.033
- log2 fold change [14]: -0.002
- log2 fold change [15]: -0.004
- log2 fold change [16]: 0.064
- log2 fold change [17]: 0.022
- log2 fold change [18]: 0.005
- log2 fold change [19]: 0.026
- log2 fold change [20]: -0.027

Target: TMEM263 (UniProt Q8WUH6)
- log2 fold change [1]: -0.114
- log2 fold change [2]: -0.104
- log2 fold change [3]: 0.273
- log2 fold change [4]: -0.119
- log2 fold change [5]: -0.022
- log2 fold change [6]: -0.05
- log2 fold change [7]: -0.012
- log2 fold change [8]: -0.006
- log2 fold change [9]: 0.095
- log2 fold change [10]: 0.026
- log2 fold change [11]: -0.04
- log2 fold change [12]: -0.003
- log2 fold change [13]: -0.037
- log2 fold change [14]: -0.174
- log2 fold change [15]: -0.002
- log2 fold change [16]: 0.349
- log2 fold change [17]: 0.049
- log2 fold change [18]: -0.058
- log2 fold change [19]: 0.004
- log2 fold change [20]: -0.079

Target: TLK1 isoform 2 (UniProt Q9UKI8)
Sequence of UniProt Q9UKI8 (Q9UKI8 whole entry, looked up): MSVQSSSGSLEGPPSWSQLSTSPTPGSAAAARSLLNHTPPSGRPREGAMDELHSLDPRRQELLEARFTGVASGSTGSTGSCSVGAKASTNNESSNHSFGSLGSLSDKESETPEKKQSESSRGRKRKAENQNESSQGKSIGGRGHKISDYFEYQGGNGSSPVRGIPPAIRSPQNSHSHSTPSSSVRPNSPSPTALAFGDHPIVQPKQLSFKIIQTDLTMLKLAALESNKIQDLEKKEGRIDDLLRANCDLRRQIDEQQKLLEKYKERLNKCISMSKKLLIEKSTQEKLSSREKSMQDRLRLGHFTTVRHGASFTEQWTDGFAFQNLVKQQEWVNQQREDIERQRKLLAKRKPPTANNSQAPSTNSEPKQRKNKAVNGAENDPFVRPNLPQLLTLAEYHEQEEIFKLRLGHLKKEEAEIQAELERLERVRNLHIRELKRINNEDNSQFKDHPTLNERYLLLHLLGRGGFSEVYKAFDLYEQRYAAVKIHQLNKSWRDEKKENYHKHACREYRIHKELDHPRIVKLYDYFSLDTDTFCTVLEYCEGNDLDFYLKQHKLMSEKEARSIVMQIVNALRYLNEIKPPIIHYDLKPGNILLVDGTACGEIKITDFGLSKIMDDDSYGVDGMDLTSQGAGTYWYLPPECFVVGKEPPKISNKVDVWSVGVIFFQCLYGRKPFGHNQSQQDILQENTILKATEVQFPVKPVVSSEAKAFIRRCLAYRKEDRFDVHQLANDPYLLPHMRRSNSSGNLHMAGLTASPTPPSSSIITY
- log2 fold change [1]: 0
- log2 fold change [2]: -0.029
- log2 fold change [3]: -0.024
- log2 fold change [4]: -0.013
- log2 fold change [5]: -0.007
- log2 fold change [6]: -0.016
- log2 fold change [7]: 0.145
- log2 fold change [8]: 0.007
- log2 fold change [9]: 0.099
- log2 fold change [10]: 0.023
- log2 fold change [11]: 0.017
- log2 fold change [12]: 0.094
- log2 fold change [13]: 0.053
- log2 fold change [14]: 0.01
- log2 fold change [15]: 0.012
- log2 fold change [16]: -0.002
- log2 fold change [17]: 0.038
- log2 fold change [18]: -0.013
- log2 fold change [19]: -0.037
- log2 fold change [20]: 0

Target: TRAF2 isoform 2 (UniProt Q12933)
- log2 fold change [1]: 0.026
- log2 fold change [2]: -0.002
- log2 fold change [3]: 0.008
- log2 fold change [4]: 0.013
- log2 fold change [5]: -0.016
- log2 fold change [6]: -0.01
- log2 fold change [7]: -0.015
- log2 fold change [8]: -0.008
- log2 fold change [9]: 0.029
- log2 fold change [10]: 0.033
- log2 fold change [11]: -0.026
- log2 fold change [12]: -0.002
- log2 fold change [13]: 0.022
- log2 fold change [14]: -0.022
- log2 fold change [15]: -0.051
- log2 fold change [16]: -0.004
- log2 fold change [17]: -0.028
- log2 fold change [18]: 0.029
- log2 fold change [19]: -0.009
- log2 fold change [20]: -0.006

Target: TUBGCP2 isoform 4 (UniProt Q9BSJ2)
Sequence of UniProt Q9BSJ2 (Q9BSJ2 whole entry, looked up): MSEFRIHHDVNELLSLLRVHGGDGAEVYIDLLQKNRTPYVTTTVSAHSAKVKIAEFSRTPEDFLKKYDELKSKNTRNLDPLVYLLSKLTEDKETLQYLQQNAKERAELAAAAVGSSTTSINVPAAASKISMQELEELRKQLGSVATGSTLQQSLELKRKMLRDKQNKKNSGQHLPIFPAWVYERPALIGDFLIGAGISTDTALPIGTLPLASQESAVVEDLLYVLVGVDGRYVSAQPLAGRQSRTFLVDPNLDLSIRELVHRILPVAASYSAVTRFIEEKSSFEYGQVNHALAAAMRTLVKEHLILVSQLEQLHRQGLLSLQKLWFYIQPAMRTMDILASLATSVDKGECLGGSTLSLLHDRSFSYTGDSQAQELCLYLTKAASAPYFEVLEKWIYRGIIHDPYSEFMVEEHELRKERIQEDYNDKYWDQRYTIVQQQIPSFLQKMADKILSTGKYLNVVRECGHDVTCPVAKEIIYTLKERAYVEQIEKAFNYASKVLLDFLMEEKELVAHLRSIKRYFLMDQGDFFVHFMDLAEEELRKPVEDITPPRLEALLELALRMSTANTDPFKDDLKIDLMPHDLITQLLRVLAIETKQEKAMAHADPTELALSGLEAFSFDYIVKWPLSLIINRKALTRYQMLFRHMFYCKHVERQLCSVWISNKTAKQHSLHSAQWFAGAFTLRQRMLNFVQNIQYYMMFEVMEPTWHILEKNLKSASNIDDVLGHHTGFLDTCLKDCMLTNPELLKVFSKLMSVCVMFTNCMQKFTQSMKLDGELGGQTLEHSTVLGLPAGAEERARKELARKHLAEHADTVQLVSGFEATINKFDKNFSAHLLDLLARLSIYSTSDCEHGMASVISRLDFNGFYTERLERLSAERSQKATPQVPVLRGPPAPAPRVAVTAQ
- log2 fold change [1]: 0.036
- log2 fold change [2]: -0.048
- log2 fold change [3]: 0.012
- log2 fold change [4]: 0.025
- log2 fold change [5]: 0.014
- log2 fold change [6]: -0.005
- log2 fold change [7]: -0.029
- log2 fold change [8]: -0.014
- log2 fold change [9]: 0.004
- log2 fold change [10]: -0.041
- log2 fold change [11]: -0.001
- log2 fold change [12]: 0.042
- log2 fold change [13]: -0.007
- log2 fold change [14]: -0.016
- log2 fold change [15]: -0.006
- log2 fold change [16]: 0.011
- log2 fold change [17]: -0.023
- log2 fold change [18]: 0.035
- log2 fold change [19]: 0.048
- log2 fold change [20]: -0.017

— the supplement of paper PMC10849652
